Bioassay records (PubChem BioAssay)
An excerpt weighted towards active compounds, which were near 0.63% of everything screened.
TSHR antagonist = Antagonists of the Thyroid Stimulating Hormone Receptor: HTS campaign. TSHR-expressing cells, TSH-stimulated cAMP HTRF, 2 h; hits give low values. activity change, negative = inhibition, % at 11.5 µM. actives 0.2% (n = 330,000). AID 504810, 2011. Thyrotropin receptor (Homo sapiens), P16473;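 active = activity change below a set negative limit, meaning inhibition stronger than a set level, cut at about -70% in these data; inconclusive = activity change between two set negative limits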; note: % is set by controls: 0 for no effect and ±100 for the full control effect
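Read-out is FRET at 665 nm (cryptate excitation 337 nm) from a cryptate-tagged anti-cAMP antibody, competed by cell cAMP against cAMP-d2. Compounds are tested on freshly harvested TSHR cells challenged with 4nM TSH (EC80) for 2 hours at 37 deg C.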
gsp agonist = qHTS for Agonist of gsp, the Etiologic Mutation Responsible for Fibrous Dysplasia/McCune-Albright Syndrome: qHTS; gsp mutant cells, cAMP HTRF, 30 min; AID 624287, 2012; actives 0.13% (n = 340,000); Potency, µM (doses to about 76.9 µM), for the others: top-dose activation (cAMP increase), hits mostly activators; active = well fitted activation curve with a large enough effect; inconclusive = small, poorly fitted or top-dose-only effect, or another doubt; inactive = no such curve, though single readings can be large or run the other way; cell line not stated here;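 note: phosphodiesterase inhibitor Ro 20-1724 added with compounds to block cAMP breakdown; potency is the fitted concentration of half-maximal effect; nearly all actives have a fitted effect of over 60% in size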
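Cells stably selected in G418 were plated at 2000/well, grown 16-24 hr, then given compounds in DMSO with the PDE inhibitor […] (300 uM solution added) for 30 min at 37C; cAMP was read by HTRF.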
gsp antag = qHTS for Antagonists of gsp, the Etiologic Mutation Responsible for Fibrous Dysplasia/McCune-Albright Syndrome: qHTS. gsp-mutant cells, cAMP HTRF, 30 min. AID 624288, 2012. actives 0.4% (n = 340,000). Potency, µM (doses to about 76.9 µM), inactives show at the top dose activity change, negative = inhibition, most hits filed as inhibitors; calls by dose curve; cell line not stated here;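 note: intracellular cAMP measured with PDE inhibitor Ro 20-1724 present during compound exposure; potency is the fitted concentration of half-maximal effect; % is set by controls: 0 for no effect and ±100 for the full control effect; nearly all actives have a fitted effect of over 65% in size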
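HTRF cAMP read-out (cAMP-d2 plus anti-cAMP antibody-K in lysis buffer, 30 min RT). Before lysis, cells are exposed to compounds with […] for 30 min at 37C in DPBS containing Ca/Mg, BSA and Tween 20.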
ASM inhibitor = Inhibitors of Secretory Acid Sphingomyelinase (S-ASM): qHTS | placental ASM, HMU-PC fluorogenic substrate, 60 min | Potency, µM (highest dose often 57.5 µM), without a hit: at the highest dose activity change, negative = inhibition, actives largely listed as inhibitors | Sphingomyelin phosphodiesterase (Homo sapiens), P17405 | actives 0.006% (n = 340,000); active = well fitted inhibition curve with a large enough effect; inconclusive = small, poorly fitted or top-dose-only effect; inactive = no such curve, though single readings can be large or run the other way; note: potency is the fitted concentration of half-maximal effect
Target sequence (P17405 47-631 limits assumed): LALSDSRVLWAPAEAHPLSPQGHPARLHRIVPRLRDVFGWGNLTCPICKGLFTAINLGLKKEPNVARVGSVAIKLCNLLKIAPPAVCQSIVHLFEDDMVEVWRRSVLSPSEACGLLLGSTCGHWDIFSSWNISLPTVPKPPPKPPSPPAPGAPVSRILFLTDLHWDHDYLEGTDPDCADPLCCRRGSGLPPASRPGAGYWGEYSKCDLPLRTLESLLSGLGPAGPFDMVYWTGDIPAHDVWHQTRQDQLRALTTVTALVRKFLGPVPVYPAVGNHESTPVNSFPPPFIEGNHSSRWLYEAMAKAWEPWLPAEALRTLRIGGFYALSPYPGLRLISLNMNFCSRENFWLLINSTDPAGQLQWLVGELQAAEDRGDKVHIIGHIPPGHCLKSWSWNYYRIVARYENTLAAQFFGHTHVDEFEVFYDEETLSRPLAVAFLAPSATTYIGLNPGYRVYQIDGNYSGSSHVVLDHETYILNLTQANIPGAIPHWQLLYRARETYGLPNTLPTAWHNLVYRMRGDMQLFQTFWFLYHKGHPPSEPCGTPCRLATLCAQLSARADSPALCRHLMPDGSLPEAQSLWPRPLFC
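Human placenta-derived ASM enzyme was preincubated with compound for 10 minutes at room temperature, then given fluorogenic substrate HMU-PC0 (9 uM final) for 60 minutes at 37 °C; a pH 10 stop preceded fluorescence reading at Ex 386/Em 447 nm.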
* hit, by the source's call; [ ] = another dose, or the depositor's remark.

Screening CC(C)CC1(C)N=C(c2ccccc2)C(=S)N1 (stereo unspecified) returned TSHR antagonist 15, gsp agonist -19%[15.4 µM], gsp antag -9% and ASM inhibitor -1%.
For CC1(c2ccc3ccccc3c2)NC(=O)N(CC(=O)Nc2ncccc2O)C1=O (stereo unspecified) the results were TSHR antagonist 0, gsp agonist inconclusive, gsp antag 14% and ASM inhibitor 1%.
For Cc1ccc(S(C)(=O)=O)cc1C(=O)OCC(=O)N(Cc1ccccc1)Cc1ccccc1 the results were TSHR antagonist 17, gsp agonist -11%, gsp antag inconclusive and ASM inhibitor -3%.
For CCOc1ccccc1NC(=O)C(NCCc1ccc(OC)cc1)c1ccccc1 (stereo unspecified) the results were TSHR antagonist -73*, gsp agonist 24%, gsp antag inconclusive and ASM inhibitor 7%.
Screening Cc1nnc(NC(=O)C2CCN(S(=O)(=O)c3cc([N+](=O)[O-])ccc3Cl)CC2)o1 returned TSHR antagonist 13, gsp agonist -29%, gsp antag 35µM* and ASM inhibitor -2%.
For Cn1nnnc1SCC1=C(C(=O)O)N2C(=O)[C@@H](NC(=O)[C@H](O)c3ccccc3)[C@H]2SC1 the results were TSHR antagonist 7, gsp antag -2% and ASM inhibitor inconclusive.
O=C(CN1C(=O)/C(=C/c2ccco2)SC1=S)NC1CCS(=O)(=O)C1 (stereo unspecified) was read as TSHR antagonist -3, gsp agonist 29%, gsp antag -7% and ASM inhibitor -12%.
For CC1(C)CCC2=C(O1)c1ccccc1C(=O)C2=O the results were TSHR antagonist 10.
CC(C)C(=O)N1CCN(c2ccc(NC(=O)COc3ccccc3[N+](=O)[O-])cc2)CC1 was read as TSHR antagonist -23, gsp agonist 9%, gsp antag 28µM* and ASM inhibitor -1%.
O=C(c1ccc(F)cc1F)N1CCN(c2ncccn2)CC1 was read as TSHR antagonist 4, gsp agonist inconclusive, gsp antag 10% and ASM inhibitor 2%.
CC(=O)Nc1cc(C(=O)N2CCCC2)ccc1Sc1ccc(Cl)cc1 was read as TSHR antagonist -10, gsp agonist 18%, gsp antag 11µM* and ASM inhibitor 1%.
COc1ccc(OC)c(-c2c3c([nH]c(=S)c2C#N)CCCC3)c1 was read as TSHR antagonist -5, gsp agonist -9%[15.4 µM], gsp antag -12% and ASM inhibitor 1%.
O=C(O)c1ccc2c(c1)N(Cc1ccccc1)C(=O)c1ccccc1S2=O (stereo unspecified) was read as TSHR antagonist 1, gsp agonist 14%, gsp antag -1% and ASM inhibitor 1%.
`Cc1sc2ncn(CC(=O)NCC(=O)N(C)Cc3ccccc3)c(=O)c2c1C` gave TSHR antagonist -7, gsp agonist 11µM*, gsp antag 8% and ASM inhibitor -6%.
Cc1cc2c(=O)oc(-c3ccccc3Br)nc2s1 was read as TSHR antagonist -19, gsp agonist 1%[15.4 µM], gsp antag 35µM* and ASM inhibitor -3%.
O=[N+]([O-])c1ccc(Sc2cccc[n+]2[O-])c2nonc12 was read as TSHR antagonist -91*, gsp agonist 11%[15.4 µM], gsp antag 35µM* and ASM inhibitor 2%.
Screening O=C(Nc1ccc(Cl)c(S(=O)(=O)N2CCOCC2)c1)c1ccc(OCC2CCCO2)cc1 (stereo unspecified) returned TSHR antagonist -87*, gsp agonist -32%, gsp antag 32µM* and ASM inhibitor -4%.
`N#C/C(=C\c1ccc(-c2cc(Cl)ccc2Cl)o1)C(=O)Nc1cccc2ncccc12` gave TSHR antagonist -15.
For O=C1C(=O)N(CCCN2CCOCC2)C(c2ccc(F)cc2)/C1=C(\O)c1ccc2c(c1)OCCO2 (stereo unspecified) the results were TSHR antagonist 38, gsp agonist 32µM*, gsp antag 39% and ASM inhibitor -1%.
COc1ccc(C(CC(=O)N2CCOCC2)c2c(OC)cc(OC)c3c(-c4ccccc4)cc(=O)oc23)cc1 (stereo unspecified) was read as TSHR antagonist -82*, gsp antag -1% and ASM inhibitor 4%.
`O=C(CCCn1c(=O)oc2ccccc21)NNC(=O)COc1ccc(F)cc1` gave TSHR antagonist -4, gsp agonist inconclusive, gsp antag 2% and ASM inhibitor 1%.
`Cc1c(CCC(=O)O)c(=O)oc2c(C)c3occ(-c4ccc(Cl)cc4)c3cc12` gave TSHR antagonist -9, gsp agonist 11%[15.4 µM], gsp antag 32µM* and ASM inhibitor 64%.
Screening O=C(CN(CC1CCCO1)C(=O)CNS(=O)(=O)c1ccc(Cl)cc1)NC1CCCC1 (stereo unspecified) returned TSHR antagonist 9, gsp agonist -2%, gsp antag 14% and ASM inhibitor 2%.
For CCOC(=O)c1cc(NC(=O)CC(C)(C)CC(=O)O)ccc1N1CCCCC1 the results were TSHR antagonist -9, gsp agonist 0%, gsp antag 32µM* and ASM inhibitor 1%.
For COc1ccc(NC(=O)CCNS(=O)(=O)c2ccc(C)c(C)c2)cc1OC the results were TSHR antagonist 0, gsp agonist 5%, gsp antag -1% and ASM inhibitor 0%.
`Cc1ccc(-c2nnc3ccc(SC(C)C(=O)O)nn23)cc1` (stereo unspecified) gave TSHR antagonist 4, gsp agonist 10µM*, gsp antag 15% and ASM inhibitor 4%.
CN(c1ccc(O)cc1)c1nc(O)c(C2=c3ccccc3=NC2=O)s1 was read as gsp agonist 7%, gsp antag 14µM* and ASM inhibitor inconclusive.
Screening CN1C(=O)/C(=C/c2ccc(OCc3ccccc3F)cc2)NC1=S returned TSHR antagonist -70*, gsp agonist -36%, gsp antag 4% and ASM inhibitor -1%.
CCOC(=O)N1CCN(C(=O)CSc2ccc3nnc(CCNC(=O)c4ccccc4)n3n2)CC1 was read as TSHR antagonist 5, gsp agonist 13µM*, gsp antag 10% and ASM inhibitor 1%.
For CCCCOc1ccc(C(=O)NCC2(c3ccc(OC)cc3)CCOCC2)cc1 the results were TSHR antagonist 1, gsp agonist -2%[15.4 µM], gsp antag -12% and ASM inhibitor -6%.
`O=C(NCCCN1CCOCC1)c1ccc2c(c1)N(Cc1ccc(Cl)cc1)C(=O)c1ccccc1S2=O` (stereo unspecified) gave TSHR antagonist -97*, gsp agonist -17%, gsp antag 7% and ASM inhibitor 7%.
